Columns and labels:
[1] = molecular target: IKZF1 (dCK*-IKZF1 fusion in HEK293FT) (UniProt Q13422); assay: inhibition of IKZF1 HTRF signal (DMSO = 0%, pomalidomide 10 uM = 100%); higher = lower IKZF1 protein level; details: compound concentration: 5 uM, overnight (~20 h)
Procedure, shortened: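 Percent inhibition of IKZF1 signal was calculated per plate with vehicle and a reference degrader as anchors. The anchors were 0% for vehicle and 100% for the degrader, applied to background-subtracted 665/620 nm time-resolved FRET ratios from a commercial HTRF total-IKZF1 kit. Signal came from HEK293FT cells stably expressing an IKZF1 fusion, treated overnight at 37 °C with 5 μM compound in single wells of 384-well plates.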

[2] = test system: HEK293FT dCK*-only; assay: relative growth in counter assay (no AraC = 100%, AraC + DMSO = 0%); higher = more growth rescue independent of IKZF1; details: compound concentration: 5 uM; AraC concentration: 0.3 uM; overnight pretreatment + 4 days AraC
Procedure, shortened: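 Nuclei were counted by imaging after Hoechst 33342 staining on day 5, in HEK293FT cells (300/well, 384-well) expressing only an engineered kinase construct. Compound at 5 μM went in 2 h after seeding, followed after overnight at 37 °C by a nucleoside suicide substrate at 0.3 μM plus medium for 4 days. Per plate, wells lacking suicide substrate defined 100% and those with substrate plus vehicle defined 0%.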

[3] = test system: HEK293FT dCK*-IKZF1; assay: relative growth recovery (pomalidomide 10 uM = 100%, DMSO = 0%); higher = more growth rescue (IKZF1 fusion degradation); details: compound concentration: 5 uM; AraC concentration: 0.3 uM; overnight pretreatment + 4 days AraC
Procedure, shortened: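 HEK293FT cells stably expressing a dCK*-IKZF1 fusion (300/well, 384-well) received 5 μM compound 2 h after seeding. After overnight at 37 °C they received a nucleoside suicide substrate at 0.3 μM plus medium for 4 days. On day 5, Hoechst 33342-stained nuclei were counted by whole-well imaging. Growth recovery was normalised per plate to a reference degrader (100%) and vehicle (0%); values are means of duplicates run on different days.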

Sequence of IKZF1 (dCK*-IKZF1 fusion in HEK293FT) (Q13422 whole entry, looked up, the tested form may be a part): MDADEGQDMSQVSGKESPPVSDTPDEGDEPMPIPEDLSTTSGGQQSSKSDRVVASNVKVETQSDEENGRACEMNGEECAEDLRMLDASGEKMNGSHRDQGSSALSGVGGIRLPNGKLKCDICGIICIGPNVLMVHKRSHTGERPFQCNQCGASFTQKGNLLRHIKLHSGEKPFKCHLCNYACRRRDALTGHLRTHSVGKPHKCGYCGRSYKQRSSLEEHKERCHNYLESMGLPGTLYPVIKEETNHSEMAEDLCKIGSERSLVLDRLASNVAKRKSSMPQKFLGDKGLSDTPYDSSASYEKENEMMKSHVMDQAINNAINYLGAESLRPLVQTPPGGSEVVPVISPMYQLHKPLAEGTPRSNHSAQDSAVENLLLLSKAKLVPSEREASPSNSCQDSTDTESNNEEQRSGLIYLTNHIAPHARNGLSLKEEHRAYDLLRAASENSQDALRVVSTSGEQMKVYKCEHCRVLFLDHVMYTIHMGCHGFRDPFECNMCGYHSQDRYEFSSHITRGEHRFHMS

Row | SMILES | inhibition of IKZF1 HTRF signal [1] | relative growth in counter assay [2] | relative growth recovery [3]
1 | C=C1C(=O)O[C@H]2[C@H]1CC/C(C)=C\CC[C@@]1(C)O[C@@H]21 [Parthenolide ((-)-Parthenolide)] | -18.3% | -33.7% | -11.6%
2 | Cc1coc2c1C(=O)C(=O)c1c-2ccc2c(C)cccc12 [Tanshinone I] | -2.3% | -6.51% | -3.83%
3 | Nc1ncn([C@H]2C[C@H](O)[C@@H](CO)O2)c(=O)n1 [Decitabine] | 12% | -31.4% | -11.4%
4 | COC(=O)c1c(C)[nH]c(C)c1C(=O)c1ccccc1Cc1ccccc1 | -37.4% | 36.9% | 66.8%
5 | CO[C@H]1O[C@@H]2O[C@@]3(C)CC[C@H]4[C@H](C)CC[C@@H]([C@H]1C)[C@@]24OO3 [Artemether] [listing 1 of 2 here] | -26.4% | -14.4% | -5.75%
6 | CO[C@H]1O[C@@H]2O[C@@]3(C)CC[C@H]4[C@H](C)CC[C@@H]([C@H]1C)[C@@]24OO3 [Artemether] [listing 2 of 2 here] | -2.04% | -7.46% | -4.6%
7 | CC(=O)Nc1cccc(Nc2ncnc(N3CCC(OCc4ccc(OC(F)(F)F)cc4)CC3)n2)c1C | 4.12% | -5.23% | 1.55%
8 | CO[C@@H]1[C@@H](OC2O[C@H](C)[C@@H](O[C@H]3C[C@@](C)(O)[C@@H](O)[C@H](C)O3)[C@H](N(C)C)[C@H]2O)[C@@H](CC=O)C[C@@H](C)[C@@H](O[C@H]2CC[C@H](N(C)C)[C@@H](C)O2)/C=C/C=C/C[C@@H](C)OC(=O)C[C@H]1O (some centres not stated) | -29.9% | -5.7% | 2.43%
9 | CCC1/C=C(\C)CC(C)CC(OC)C2OC(O)(C(=O)C(=O)N3CCCCC3C(=O)OC(/C(C)=C/C3CCC(O)C(OC)C3)C(C)C(O)CC1=O)C(C)CC2OC (configuration not stated) [Ascomycin (FK520)] | 4.12% | 22.2% | 13.5%
10 | OC(c1cc(C(F)(F)F)nc2c(C(F)(F)F)cccc12)C1CCCCN1 (configuration not stated) | -31.6% | -10.6% | -7.16%
11 | CCCCCCCCCCCCCCCC[N+](C)(C)Cc1ccccc1 [Benzyldimethylhexadecylammonium chloride hydrate] | 20.2% | -20.7% | -4.92%
12 | COC(=O)Nc1ccc(-c2nc(N3CCOCC3)c3cnn(C4CCN(C(=O)OC)CC4)c3n2)cc1 | 8.25% | -9.33% | -2.33%
13 | CC(C)N(CCC(=O)c1ccc2ccccc2c1)Cc1ccccc1 | -41.5% | -2.68% | 0.035%
14 | CN1CCN(CCCN2c3ccccc3Sc3ccc(C(F)(F)F)cc32)CC1 | 5.07% | 23.1% | 3.05%
15 | CN1CCN(C2=Nc3ccccc3Sc3ccc(Cl)cc32)CC1 [Clothiapine] | 23.7% | 0.53% | 0.605%
16 | CCN(CC)CCOc1ccc2c(c1)C(=O)c1cc(OCCN(CC)CC)ccc1-2 | -2.01% | -26.5% | -8.99%
17 | O=C(Nc1nc(-c2cc(Cl)cs2)c(N2CCN(C3CCCCC3)CC2)s1)c1cnc(N2CCC(C(=O)O)CC2)c(Cl)c1 [Avatrombopag] | -35.6% | -3.51% | 1.31%
18 | O=C(Nc1cc(C(F)(F)F)ccc1O)Nc1cc(C(F)(F)F)ccc1O | -27.7% | -5.68% | -1.77%
19 | Clc1ccc(COC(Cn2ccnc2)c2ccc(Cl)cc2Cl)c(Cl)c1 (configuration not stated) [Miconazole] | 20.3% | 1.72% | 3.22%
20 | C[n+]1c2cc(N)ccc2cc2ccc(N)cc21.Nc1ccc2cc3ccc(N)cc3nc2c1 [Acriflavine hydrochloride] | 6.76% | -35.7% | -14%

Row | SMILES | inhibition of IKZF1 HTRF signal [1] | relative growth in counter assay [2] | relative growth recovery [3]
21 | COc1ccc(/C=C/C(=O)/C=C(O)/C=C/c2ccc(OC)c(OC)c2)cc1OC [Dimethylcurcumin, ASC-J9] | -40.7% | -25.6% | -5.62%
22 | Cc1cc(C)nc(NS(=O)(=O)c2ccc(NC(=S)NC(=O)COc3ccc(Br)cc3Cl)cc2)n1 | -36.5% | 0.75% | 1.03%
23 | COc1ncnc(NS(=O)(=O)c2ccc(N)cc2)c1OC | -56.1% | -8.08% | 0.355%
24 | COc1cc(/C=C/C(=O)CC(=O)/C=C/c2ccc(O)c(OC)c2)ccc1O [Curcumin] | -0.83% | -25.9% | -6.48%
25 | CCOC(=O)C1=C(C)NC(C)=C(C(=O)OC)C1c1cccc([N+](=O)[O-])c1 (configuration not stated) | -32.3% | -1.02% | 2.87%
26 | O=C(Nc1ccc(S(=O)(=O)Nc2ccccc2Cl)c(Cl)c1)c1ccccn1 | 25.4% | 1.67% | -1.18%
27 | S=C(NCc1ccc2c(c1)OCO2)N1CCN(c2ncnc3c2oc2ccccc23)CC1 [Amuvatinib (MP-470)] | -37.4% | -17.4% | -0.14%
28 | Cc1cc(Nc2ncc(Cl)c(Nc3ccccc3S(=O)(=O)C(C)C)n2)c(OC(C)C)cc1C1CCN(CCOCCOCCNC(=O)CNc2cccc3c2C(=O)N(C2CCC(=O)NC2=O)C3=O)CC1 (configuration not stated) | 66.9% | 9.17% | 62.7%
29 | CC(NCCC(c1ccccc1)c1ccccc1)c1ccccc1 (configuration not stated) [fendiline] | -38% | -1.99% | 2.01%
30 | Clc1ccc(C(Cn2ccnc2)OCc2csc3c(Cl)cccc23)c(Cl)c1 (configuration not stated) [Sertaconazole] | -18.6% | 3.66% | 1.54%
31 | O=S(=O)(O)CCSSCCS(=O)(=O)O | -1.7% | -2.36% | 0.365%
32 | COc1ccccc1NC(=O)OCC1CCN(C(=O)OC(C)(C)C)CC1 | -21.9% | -0.54% | 0.27%
33 | O=C1NCN(c2ccccc2)C12CCN(CCCC(c1ccc(F)cc1)c1ccc(F)cc1)CC2 [Fluspirilene] | -2.73% | 5.04% | -0.815%
34 | O=C(OC)C1=C(C)NC(C)=C(C(OCCCN3CCC(C4=CC=CC=C4)(C5=CC=CC=C5)CC3)=O)[C@@H]1[C@]2=CC=CC([N+]([O-])=O)=C2 [dexniguldipine] | -24.7% | -15.1% | -5.83%
35 | NC(=O)c1cn([C@@H]2O[C@H](CO)[C@@H](O)[C@H]2O)c2ncnc(N)c2c1=O | -11.4% | -10.5% | -1.56%
36 | COc1ccc(Cl)cc1C(=O)NCCc1ccc(C(=O)O)cc1 [meglitinide] | -37.6% | -0.23% | -1.25%
37 | NC(=O)N1c2ccccc2CC(O)c2ccccc21 (configuration not stated) [licarbazepine] | -28.1% | -2.99% | 0.095%
38 | O=[N+]([O-])c1ccc2nc(COCc3nc4ccc([N+](=O)[O-])cc4[nH]3)[nH]c2c1 | -34.1% | -3.14% | 4.2%
39 | CC[C@]1(O)C[C@@H]2C[N@@](CCc3c([nH]c4ccccc34)[C@@](C(=O)OC)(c3cc4c(cc3OC)N(C)[C@H]3[C@@](O)(C(=O)OC)[C@H](OC(C)=O)[C@]5(CC)C=CCN6CC[C@]43[C@@H]65)C2)C1.O=S(=O)(O)O [Vinblastine (sulfate)] | -4.41% | -34.3% | -11.4%
40 | CCC(=O)N1CCN(c2ccc(-n3c(=O)ccc4cnc5ccc(-c6cnc7ccccc7c6)cc5c43)cc2C(F)(F)F)CC1 [Torin 1] | 35.7% | -27.5% | -10.5%

Row | SMILES | inhibition of IKZF1 HTRF signal [1] | relative growth in counter assay [2] | relative growth recovery [3]
41 | Cc1ccc2c(=O)c3ccccc3n(CCCN)c2c1C | -12.2% | -35.5% | -14.4%
42 | O=C(N/N=C/c1ccccc1O)c1ccccc1O | -40.4% | 0.05% | -2.29%
43 | C/C(=C\c1csc(C)n1)[C@@H]1C[C@@H]2O[C@]2(C)CCC[C@H](C)[C@H](O)[C@@H](C)C(=O)C(C)(C)[C@@H](O)CC(=O)N1 [Ixabepilone] | -13.2% | -33.8% | -10.8%
44 | CCCCCCC[N+](CC)(CC)CCCCc1ccc(Cl)cc1 [clofilium] | -21.8% | -3.59% | -1.53%
45 | O=C(/C=C/c1ccc(O)cc1)c1ccc(O)cc1O [Isoliquiritigenin] | -0.21% | -7.18% | -1.02%
46 | Cc1nc(-c2cccnc2)sc1C(=O)Nc1ccccc1-c1cn2c(CN3CCOCC3)csc2n1 | 6.43% | -2.87% | -0.27%
47 | COc1ccccc1Oc1c(NS(=O)(=O)c2ccc(C)cn2)nc(-c2ccncc2)nc1OC [Avosentan] | -39.7% | -4.67% | -1.19%
48 | Nc1ccc(-c2ccc3ncc4ccc(=O)n(-c5cccc(C(F)(F)F)c5)c4c3c2)cn1 [torin-2] | 66.5% | -34.6% | -12.2%
49 | Oc1c(I)cc(I)c(O)c1I [riodoxol] | -5.43% | 2.24% | -3.17%
50 | Cc1cc(Nc2ncc(Cl)c(Nc3ccccc3S(=O)(=O)C(C)C)n2)c(OC(C)C)cc1C1CCN(CC(=O)NCCNc2cccc3c2C(=O)N(C2CCC(=O)NC2=O)C3=O)CC1 (configuration not stated) | 24.5% | 3.63% | 24.8%
51 | CN(C)CCN1C(=O)c2cccc3cc(N)cc(c23)C1=O [Amonafide] | 27.6% | -32.4% | -11.7%
52 | O=c1[nH]c2ccccc2n1C1CCN(CCOc2ccccc2)CC1 [oxiperomide] | 23.7% | -11.6% | 2.25%
53 | CSCC[C@H](N)C(=O)O [L-methionine] | -9.26% | -0.43% | 1.19%
54 | Cc1nnsc1C(=O)Nc1ccc(-n2nc(C(F)(F)F)cc2C(F)(F)F)cc1 | -28.9% | 3.65% | 0.005%
55 | Oc1cc(CNC(=S)/C=C/c2cc(O)c(O)c(Br)c2)cc(O)c1O | -32.2% | -34.9% | -11.9%
56 | Cc1ccc(S(=O)(=O)NC(=O)NN2CCCCCC2)cc1 | -31.1% | 0.45% | -2.75%
57 | Cc1cccc(C)c1NC(=O)CN1CCN(CCCC(c2ccc(F)cc2)c2ccc(F)cc2)CC1 [lidoflazine] | -30.1% | 35.6% | 36.1%
58 | CCCSc1ccc2[nH]c(NC(=O)OC)nc2c1 | -15.2% | -32.2% | -11.2%
59 | CSc1ccc2c(c1)N(CCC1CCCCN1C)c1ccccc1S2 (configuration not stated) | -29% | 7.95% | -4.45%

From the supplement of paper PMC12340641
